Common to all, as to test: DAPPL (digital affinity profiling via proximity ligation, sequencing); 10 mM Tris-HCl pH 7.5, 50 mM NaCl, 1 mM DTT, 4% glycerol, room temperature, 30 min; GST-TFs on glutathione beads, 16-mer random dsDNA library, 0.1% formaldehyde crosslink after washing; high values mean tight binding
Holding throughout (conditions): protein: recombinant; tags: N-terminal GST; dsDNA, one strand shown

Test [1] has as its target T1, FLI1 (Homo sapiens, UniProt Q01543 1-452).
T1 sequence: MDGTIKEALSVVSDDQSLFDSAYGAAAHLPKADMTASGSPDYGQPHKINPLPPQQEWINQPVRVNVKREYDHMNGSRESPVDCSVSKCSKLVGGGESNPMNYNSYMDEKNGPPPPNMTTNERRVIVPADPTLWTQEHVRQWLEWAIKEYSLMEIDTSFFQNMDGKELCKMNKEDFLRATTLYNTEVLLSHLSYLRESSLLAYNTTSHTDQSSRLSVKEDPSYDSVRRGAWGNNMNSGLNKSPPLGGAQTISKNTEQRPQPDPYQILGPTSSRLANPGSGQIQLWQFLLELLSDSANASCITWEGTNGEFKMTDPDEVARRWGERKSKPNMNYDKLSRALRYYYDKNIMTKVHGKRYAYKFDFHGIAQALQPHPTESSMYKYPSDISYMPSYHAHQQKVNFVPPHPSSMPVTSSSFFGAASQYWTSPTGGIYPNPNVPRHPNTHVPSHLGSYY
The gist of the method:
(§1)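 Binding signal is defined as a hexamer's read frequency for one factor over its frequency for the tag-only sample. To obtain reads, GST-fused human transcription factors were expressed in yeast, captured on glutathione beads, barcoded with DNA and pooled with that sample. Pools met 200 nmole of a 16-mer random double-stranded DNA library in Tris/NaCl/DTT/glycerol buffer for 30 min at room temperature before washing, 0.1% formaldehyde crosslinking, proximity ligation (BsaI/T4 ligase, 1 h, 37 °C), PCR and Illumina NextSeq500 sequencing.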

Test [2] has as its target T2, ELK1 (Homo sapiens, UniProt P19419 1-428).
T2 sequence: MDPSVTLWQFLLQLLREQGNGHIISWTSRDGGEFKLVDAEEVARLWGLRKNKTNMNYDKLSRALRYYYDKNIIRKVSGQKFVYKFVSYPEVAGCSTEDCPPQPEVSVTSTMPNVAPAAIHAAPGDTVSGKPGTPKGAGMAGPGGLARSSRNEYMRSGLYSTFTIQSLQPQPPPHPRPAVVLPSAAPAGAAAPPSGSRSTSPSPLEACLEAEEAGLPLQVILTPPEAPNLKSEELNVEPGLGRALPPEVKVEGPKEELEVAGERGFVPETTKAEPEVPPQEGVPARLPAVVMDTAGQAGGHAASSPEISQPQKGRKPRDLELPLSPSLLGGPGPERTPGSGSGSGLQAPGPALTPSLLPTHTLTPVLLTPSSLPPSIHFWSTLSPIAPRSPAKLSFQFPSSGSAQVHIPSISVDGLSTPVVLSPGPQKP
The gist of the method:
as §1

Test [3] addresses T3, GABPA (Homo sapiens, UniProt Q06546 1-454).
T3 sequence: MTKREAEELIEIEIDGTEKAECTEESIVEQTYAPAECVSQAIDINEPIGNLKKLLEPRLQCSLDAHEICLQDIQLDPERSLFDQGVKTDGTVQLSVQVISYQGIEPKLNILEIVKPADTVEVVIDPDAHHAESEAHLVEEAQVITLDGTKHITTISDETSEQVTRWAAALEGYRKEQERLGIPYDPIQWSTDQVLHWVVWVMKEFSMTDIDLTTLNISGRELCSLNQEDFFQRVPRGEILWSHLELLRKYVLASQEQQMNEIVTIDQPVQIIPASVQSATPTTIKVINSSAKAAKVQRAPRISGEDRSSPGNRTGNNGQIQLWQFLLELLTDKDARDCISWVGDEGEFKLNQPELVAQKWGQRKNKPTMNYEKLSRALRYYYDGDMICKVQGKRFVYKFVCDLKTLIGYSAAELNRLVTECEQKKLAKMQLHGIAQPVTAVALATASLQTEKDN
The gist of the method: as §1

The target in test [4] is T4, ERG (Homo sapiens, UniProt P11308 1-479).
T4 sequence: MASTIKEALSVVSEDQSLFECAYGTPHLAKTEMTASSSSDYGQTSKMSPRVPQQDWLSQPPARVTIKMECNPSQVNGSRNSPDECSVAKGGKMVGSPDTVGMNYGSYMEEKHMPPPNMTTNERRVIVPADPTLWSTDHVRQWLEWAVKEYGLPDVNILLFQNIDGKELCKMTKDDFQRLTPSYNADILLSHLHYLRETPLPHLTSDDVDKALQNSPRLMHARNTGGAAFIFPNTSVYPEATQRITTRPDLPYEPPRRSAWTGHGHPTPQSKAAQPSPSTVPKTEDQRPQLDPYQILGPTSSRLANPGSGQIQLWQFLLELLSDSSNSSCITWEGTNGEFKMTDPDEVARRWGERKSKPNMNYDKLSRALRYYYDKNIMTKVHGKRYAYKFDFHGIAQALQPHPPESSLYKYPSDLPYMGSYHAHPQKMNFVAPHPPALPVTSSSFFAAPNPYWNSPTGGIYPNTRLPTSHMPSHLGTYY
The gist of the method:
as §1

The target of test [5] is ELF1 (Homo sapiens, UniProt P32519 1-619). The gist of the method:
as §1

For test [6], the target named is T5, EHF (Homo sapiens, UniProt Q9NZC4 1-300).
T5 sequence: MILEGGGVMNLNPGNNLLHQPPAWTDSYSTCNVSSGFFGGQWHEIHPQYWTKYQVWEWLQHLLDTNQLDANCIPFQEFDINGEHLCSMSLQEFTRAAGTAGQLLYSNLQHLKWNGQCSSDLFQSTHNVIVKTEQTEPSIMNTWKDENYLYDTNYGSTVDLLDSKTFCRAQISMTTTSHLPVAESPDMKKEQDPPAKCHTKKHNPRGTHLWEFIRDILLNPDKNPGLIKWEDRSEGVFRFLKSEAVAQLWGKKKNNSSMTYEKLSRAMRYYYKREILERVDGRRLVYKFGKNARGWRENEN
The gist of the method:
as §1

In test [7] the target is SPI1 (Homo sapiens, UniProt P17947 1-270). The gist of the method: as §1
Test [8] concerns the target SPIB (Homo sapiens, UniProt Q01892 1-262). The gist of the method:
as §1

Test [9] concerns the target T6, ELK3 (Homo sapiens, UniProt P41970 1-407).
T6 sequence: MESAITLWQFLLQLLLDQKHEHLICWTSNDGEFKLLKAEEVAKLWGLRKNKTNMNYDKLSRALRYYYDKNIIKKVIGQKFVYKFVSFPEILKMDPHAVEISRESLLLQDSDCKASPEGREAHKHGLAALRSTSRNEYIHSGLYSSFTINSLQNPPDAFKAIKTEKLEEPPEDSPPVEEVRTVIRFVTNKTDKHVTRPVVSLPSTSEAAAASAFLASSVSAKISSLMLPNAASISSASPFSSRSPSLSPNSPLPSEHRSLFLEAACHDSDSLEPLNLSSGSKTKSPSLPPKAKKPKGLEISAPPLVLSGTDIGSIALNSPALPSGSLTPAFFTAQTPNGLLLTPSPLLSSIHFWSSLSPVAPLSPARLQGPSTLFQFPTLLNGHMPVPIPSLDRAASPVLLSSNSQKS
The gist of the method: as §1

Test [10] concerns the target T7, FEV (Homo sapiens, UniProt Q99581 1-238).
T7 sequence: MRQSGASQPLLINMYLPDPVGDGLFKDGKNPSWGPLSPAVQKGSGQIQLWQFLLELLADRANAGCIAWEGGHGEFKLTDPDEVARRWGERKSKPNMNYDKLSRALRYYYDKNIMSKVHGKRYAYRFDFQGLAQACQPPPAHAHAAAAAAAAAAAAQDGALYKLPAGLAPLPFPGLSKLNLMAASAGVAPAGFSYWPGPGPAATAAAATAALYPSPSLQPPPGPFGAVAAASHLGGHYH
The gist of the method:
as §1

The target of test [11] is ETV5 (Homo sapiens, UniProt P41161 1-510). The gist of the method: as §1
Test [12] addresses T8, SPIC (Homo sapiens, UniProt Q8N5J4 1-248).
T8 sequence: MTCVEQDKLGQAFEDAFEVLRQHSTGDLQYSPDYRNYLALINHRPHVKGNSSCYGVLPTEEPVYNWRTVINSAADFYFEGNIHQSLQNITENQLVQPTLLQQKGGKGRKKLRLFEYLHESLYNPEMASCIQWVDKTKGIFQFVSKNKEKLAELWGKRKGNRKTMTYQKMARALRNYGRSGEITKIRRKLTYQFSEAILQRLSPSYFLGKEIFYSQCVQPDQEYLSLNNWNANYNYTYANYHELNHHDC
The gist of the method: as §1

The target in test [13] is ELF4 (Homo sapiens, UniProt Q99607 1-663). The gist of the method:
as §1

For test [14], the target named is T9, ELK4 (Homo sapiens, UniProt P28324-2 1-405).
T9 sequence: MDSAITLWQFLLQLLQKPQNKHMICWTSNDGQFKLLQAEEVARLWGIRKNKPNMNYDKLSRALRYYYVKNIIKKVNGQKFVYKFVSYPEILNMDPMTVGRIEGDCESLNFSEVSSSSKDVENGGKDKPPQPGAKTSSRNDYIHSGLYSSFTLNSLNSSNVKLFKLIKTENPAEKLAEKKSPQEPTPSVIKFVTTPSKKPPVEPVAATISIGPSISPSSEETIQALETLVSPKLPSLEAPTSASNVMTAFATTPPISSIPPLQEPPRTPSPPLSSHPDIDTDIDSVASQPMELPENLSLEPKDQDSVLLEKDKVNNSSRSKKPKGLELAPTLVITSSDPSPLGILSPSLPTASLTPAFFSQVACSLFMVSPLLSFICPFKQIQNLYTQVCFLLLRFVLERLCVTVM
The gist of the method: as §1

Test [15] concerns the target T10, ETV2 (Homo sapiens, UniProt O00321 1-342).
T10 sequence: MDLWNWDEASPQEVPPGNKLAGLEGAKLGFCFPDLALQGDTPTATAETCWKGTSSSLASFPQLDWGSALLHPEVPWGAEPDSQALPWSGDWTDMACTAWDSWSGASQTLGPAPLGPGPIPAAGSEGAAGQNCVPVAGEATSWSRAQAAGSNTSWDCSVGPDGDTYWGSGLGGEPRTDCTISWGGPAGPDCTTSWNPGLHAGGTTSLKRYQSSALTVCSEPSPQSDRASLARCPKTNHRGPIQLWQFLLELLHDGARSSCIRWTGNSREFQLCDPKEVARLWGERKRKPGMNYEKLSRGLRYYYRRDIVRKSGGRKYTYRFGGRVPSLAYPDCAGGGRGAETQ
The gist of the method: as §1

Test [16] has as its target T11, ELF3 (Homo sapiens, UniProt P78545 1-371).
T11 sequence: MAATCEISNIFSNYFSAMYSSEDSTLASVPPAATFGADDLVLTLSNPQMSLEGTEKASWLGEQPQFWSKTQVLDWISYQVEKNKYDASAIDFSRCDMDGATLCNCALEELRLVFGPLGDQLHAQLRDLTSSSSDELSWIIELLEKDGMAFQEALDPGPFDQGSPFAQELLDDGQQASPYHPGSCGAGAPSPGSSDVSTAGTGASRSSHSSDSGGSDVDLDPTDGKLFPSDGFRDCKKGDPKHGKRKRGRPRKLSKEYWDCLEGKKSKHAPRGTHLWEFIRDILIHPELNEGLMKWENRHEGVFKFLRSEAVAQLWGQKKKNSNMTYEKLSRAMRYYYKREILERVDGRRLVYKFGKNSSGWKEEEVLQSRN
The gist of the method: as §1

Test [17] concerns the target ETV1 (Homo sapiens, UniProt P50549 1-477). The gist of the method: as §1

Chain of ELF4 (Q99607 whole entry): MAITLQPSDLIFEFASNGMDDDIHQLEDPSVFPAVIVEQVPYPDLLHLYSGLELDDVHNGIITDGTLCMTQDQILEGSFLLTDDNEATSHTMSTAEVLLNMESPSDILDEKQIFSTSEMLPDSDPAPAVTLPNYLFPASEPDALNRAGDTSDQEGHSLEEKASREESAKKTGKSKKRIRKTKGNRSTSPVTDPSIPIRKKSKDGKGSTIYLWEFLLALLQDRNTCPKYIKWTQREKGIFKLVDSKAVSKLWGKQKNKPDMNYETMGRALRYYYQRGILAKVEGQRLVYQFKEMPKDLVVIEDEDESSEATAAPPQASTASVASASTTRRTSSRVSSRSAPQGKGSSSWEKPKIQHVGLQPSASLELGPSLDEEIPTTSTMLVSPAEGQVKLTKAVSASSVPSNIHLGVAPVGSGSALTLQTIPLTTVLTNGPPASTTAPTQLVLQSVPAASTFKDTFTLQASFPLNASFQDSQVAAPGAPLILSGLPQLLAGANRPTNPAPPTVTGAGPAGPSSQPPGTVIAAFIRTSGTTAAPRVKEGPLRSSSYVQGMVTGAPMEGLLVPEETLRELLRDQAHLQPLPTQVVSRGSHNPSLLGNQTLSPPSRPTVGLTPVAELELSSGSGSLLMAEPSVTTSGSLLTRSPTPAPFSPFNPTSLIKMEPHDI
Chain of SPIB (Q01892 whole entry): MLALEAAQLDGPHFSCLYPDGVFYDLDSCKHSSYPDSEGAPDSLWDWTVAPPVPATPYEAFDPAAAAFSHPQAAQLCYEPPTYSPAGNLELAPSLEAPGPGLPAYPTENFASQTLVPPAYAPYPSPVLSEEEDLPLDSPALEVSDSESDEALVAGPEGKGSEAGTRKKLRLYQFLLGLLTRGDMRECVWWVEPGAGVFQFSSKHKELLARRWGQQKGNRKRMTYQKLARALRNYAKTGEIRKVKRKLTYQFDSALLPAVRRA
Chain of ETV1 (P50549 whole entry): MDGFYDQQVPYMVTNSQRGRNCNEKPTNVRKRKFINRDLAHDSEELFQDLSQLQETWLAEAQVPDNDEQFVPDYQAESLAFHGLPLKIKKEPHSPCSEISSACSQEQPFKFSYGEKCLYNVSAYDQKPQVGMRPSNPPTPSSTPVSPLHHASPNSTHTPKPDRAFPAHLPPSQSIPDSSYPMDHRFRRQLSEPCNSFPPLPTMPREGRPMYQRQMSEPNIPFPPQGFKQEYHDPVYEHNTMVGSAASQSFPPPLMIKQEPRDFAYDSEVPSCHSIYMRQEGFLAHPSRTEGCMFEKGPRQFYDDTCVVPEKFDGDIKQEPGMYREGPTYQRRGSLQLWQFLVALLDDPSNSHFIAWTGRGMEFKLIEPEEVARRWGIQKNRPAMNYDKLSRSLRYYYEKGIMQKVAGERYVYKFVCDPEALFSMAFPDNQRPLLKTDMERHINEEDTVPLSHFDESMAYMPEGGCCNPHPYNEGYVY
Chain of ETV5 (P41161 whole entry): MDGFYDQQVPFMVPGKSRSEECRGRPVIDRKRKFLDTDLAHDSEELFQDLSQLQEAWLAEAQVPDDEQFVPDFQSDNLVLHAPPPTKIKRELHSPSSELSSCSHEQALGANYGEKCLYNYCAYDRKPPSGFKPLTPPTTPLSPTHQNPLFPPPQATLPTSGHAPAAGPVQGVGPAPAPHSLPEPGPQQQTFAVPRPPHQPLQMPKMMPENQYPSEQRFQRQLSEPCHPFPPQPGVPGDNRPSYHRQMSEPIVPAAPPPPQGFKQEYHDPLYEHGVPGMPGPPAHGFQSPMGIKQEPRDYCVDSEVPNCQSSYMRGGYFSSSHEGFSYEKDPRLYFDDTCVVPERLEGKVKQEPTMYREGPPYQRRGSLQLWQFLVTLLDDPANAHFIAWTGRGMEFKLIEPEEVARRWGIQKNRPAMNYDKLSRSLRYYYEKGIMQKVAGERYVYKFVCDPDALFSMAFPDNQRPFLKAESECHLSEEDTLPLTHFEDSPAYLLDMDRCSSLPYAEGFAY
Chain of ELF1 (P32519 whole entry): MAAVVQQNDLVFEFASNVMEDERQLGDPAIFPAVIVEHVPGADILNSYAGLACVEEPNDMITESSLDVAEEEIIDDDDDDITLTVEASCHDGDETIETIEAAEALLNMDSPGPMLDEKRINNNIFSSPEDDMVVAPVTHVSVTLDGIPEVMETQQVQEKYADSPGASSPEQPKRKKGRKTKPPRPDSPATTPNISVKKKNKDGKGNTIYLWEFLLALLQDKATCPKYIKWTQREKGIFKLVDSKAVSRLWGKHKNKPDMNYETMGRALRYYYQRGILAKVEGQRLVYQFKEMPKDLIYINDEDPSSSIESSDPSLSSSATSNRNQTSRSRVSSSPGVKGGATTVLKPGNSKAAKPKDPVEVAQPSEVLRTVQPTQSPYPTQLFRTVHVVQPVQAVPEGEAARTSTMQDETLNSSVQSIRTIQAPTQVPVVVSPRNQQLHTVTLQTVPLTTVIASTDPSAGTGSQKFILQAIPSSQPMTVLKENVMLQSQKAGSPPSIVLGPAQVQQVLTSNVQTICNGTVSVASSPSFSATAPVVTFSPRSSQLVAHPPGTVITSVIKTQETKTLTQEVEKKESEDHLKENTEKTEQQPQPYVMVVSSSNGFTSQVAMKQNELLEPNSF

On to CCGGAC, for which the binding signal was 1.47 fold enrichment (6-mer frequency, TF over GST control) in test [1]; 1.48 fold enrichment (6-mer frequency, TF over GST control) in test [2]; 1.41 fold enrichment (6-mer frequency, TF over GST control) in test [3]; 1.74 fold enrichment (6-mer frequency, TF over GST control) in test [4]; 1.44 fold enrichment (6-mer frequency, TF over GST control) in test [5]; 1.56 fold enrichment (6-mer frequency, TF over GST control) in test [6]. In addition, the binding signal in test [7] was 1.41 fold enrichment (6-mer frequency, TF over GST control); in test [8], 1.57 fold enrichment (6-mer frequency, TF over GST control); in test [9] it was 1.38 fold enrichment (6-mer frequency, TF over GST control); in [10], 2.05 fold enrichment (6-mer frequency, TF over GST control); in test [11] it was 1.57 fold enrichment (6-mer frequency, TF over GST control); in test [12], 1.22 fold enrichment (6-mer frequency, TF over GST control). Further, the binding signal in test [13] was 1.44 fold enrichment (6-mer frequency, TF over GST control); in test [14], 1.15 fold enrichment (6-mer frequency, TF over GST control); in test [15] it was 1.39 fold enrichment (6-mer frequency, TF over GST control); in [16] it was 1.45 fold enrichment (6-mer frequency, TF over GST control); in test [17], 1.53 fold enrichment (6-mer frequency, TF over GST control).

For the origin of these results see publication PMC7862700, “An all-to-all approach to the identification of sequence-specific readers for epigenetic DNA modifications on cytosine”.
